Where “and” joins values, the source holds several entries; their conditions need not be identical. Equal values may be shown once. Results filed as inconclusive are left out. Where a call stands in place of a potency, no number is given. Calls of active or inactive are those of the source. Calls come from the whole dose curve; as a rule, active = well fitted curve in the direction sought with a large enough effect; inconclusive = small, poorly fitted or top-dose-only effect, or another doubt; inactive = no such curve, though single readings can be large; an effect the other way counts as inactive or inconclusive.
Potency is the fitted concentration of half-maximal effect.

A short description of the first test: Cell Viability - LYMP1-003 - Assay at 40 hr (AID 964). Note: nearly all actives have a fitted effect of over 60% in size. Particulars: LYMP1-003 lymphoblastoid viability; series mostly up to 92.2 µM. Summed up: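 Acute toxicity is scored as a concentration-dependent loss of intracellular ATP in LYMP1-003 cells (2500/well, complete medium) after 40 hr at 37 C, measured by CellTiter-Glo luminescence; AC50 values derive from standard Hill modelling.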
For the molecule `N[C@@H](Cc1ccc(N(CCCl)CCCl)cc1)C(=O)O`, the Potency entry is “inactive”.
Regarding `CCCC(C)(COC(N)=O)COC(=O)NC(C)C` (configuration not stated), the Potency result was “inactive”.
Consider `CNCC(O)c1ccc(O)cc1` (configuration not stated), for which the Potency result was “inactive”.
With `OCCOc1ccccc1`, the Potency result was “inactive”.
Consider `Oc1ccccc1-c1ccccc1`, for which the Potency entry was “inactive”.
As for `CCOP(=S)(OCC)Oc1cc(C)nc(C(C)C)n1`, the Potency result was “inactive”.
Regarding `Oc1cccc2cccnc12`, the Potency is 31.6 µM (active) and 39.8 µM (active).
Regarding `NCC(O)c1ccc(O)cc1` (configuration not stated), the Potency result was “inactive”.
On to `c1ccc2c(c1)Nc1ccccc1S2`, for which the Potency entry was “inactive”.
Regarding `Oc1ccc(Cl)cc1Cc1ccccc1`, the Potency result is “inactive”.
On to `CC(=O)Oc1ccccc1C(=O)Nc1ncc([N+](=O)[O-])s1`, for which the Potency is 12.6 µM (active).

A short description of another test: Cell Viability - LYMP2-003 (AID 965).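 Note: cells exposed to compounds for 24 h before reading; nearly all actives have a fitted effect of over 50% in size.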 As to conditions: LYMP2-003 lymphoblastoid cell viability; series mostly up to 92.2 µM. Summed up:
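Seed 2500 lymphoblastoid cells/well; incubate 5 hr, 37 C; add compounds; incubate 24 hr, 37 C; add CellTiter-Glo, 30 min RT; read luminescence. AC50 from Hill fit.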
As to `N[C@@H](Cc1ccc(N(CCCl)CCCl)cc1)C(=O)O`, the Potency was 31.6 µM (active).
As for `CCCC(C)(COC(N)=O)COC(=O)NC(C)C` (configuration not stated), the Potency entry is “inactive”.
Take `CNCC(O)c1ccc(O)cc1` (configuration not stated): the Potency result is “inactive”.
Still for that read-out and setting: as for `OCCOc1ccccc1`, the entry is “inactive”; as for `Clc1ccc(COC(Cn2ccnc2)c2ccc(Cl)cc2Cl)cc1` (configuration not stated), “inactive”; as for `Oc1ccccc1-c1ccccc1`, “inactive”.
Consider `CCOP(=S)(OCC)Oc1cc(C)nc(C(C)C)n1`, for which the Potency result was “inactive”.
On to `Oc1cccc2cccnc12`, for which the Potency was 12.6 µM (active).
On to `NCC(O)c1ccc(O)cc1` (configuration not stated), for which the Potency entry was “inactive”.
Take `c1ccc2c(c1)Nc1ccccc1S2`: the Potency result is “inactive”.
For `Oc1ccc(Cl)cc1Cc1ccccc1`, the Potency result is “inactive”.

Values taken from PubChem BioAssay (NCATS).
